Assay results published in publication PMC11006913.
Numbering of substitutions follows the chain as printed.

Tests used:
Experiment in all cases: PBM; 200 nM protein, PBS
Conditions in all cases: dsDNA, one strand shown
CRX [1] = target: CRX (Homo sapiens, UniProt O43186 26-111)
NKX2-6 [2] = target: T1, NKX2-6 (Homo sapiens, UniProt A6NCS4 118-204, R150C)
T1 sequence: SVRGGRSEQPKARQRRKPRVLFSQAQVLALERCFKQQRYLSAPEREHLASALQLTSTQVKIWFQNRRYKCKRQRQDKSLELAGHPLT

CRX [3] = target: CRX (Homo sapiens, UniProt O43186 26-111, E42D)
CRX (Homo sapiens, UniProt O43186 26-111, E42D), sequence (O43186 26-111 E42D): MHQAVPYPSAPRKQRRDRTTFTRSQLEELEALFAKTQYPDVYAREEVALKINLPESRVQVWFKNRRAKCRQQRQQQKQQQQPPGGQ

NKX3-2 [4] = target: NKX3-2 (Homo sapiens, UniProt P78367 192-278, P234S)
NKX3-2 (Homo sapiens, UniProt P78367 192-278, P234S), sequence (P78367 192-278 P234S): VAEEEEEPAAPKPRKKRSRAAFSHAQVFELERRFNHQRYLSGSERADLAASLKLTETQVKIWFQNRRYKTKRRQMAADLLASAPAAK

CRX [5] = target: CRX (Homo sapiens, UniProt O43186 26-111, R41L)
CRX (Homo sapiens, UniProt O43186 26-111, R41L), sequence (O43186 26-111 R41L): as the sequence (O43186 26-111 E42D) above, with R16L, D17E counted along it

NKX3-2 [6] = target: NKX3-2 (Homo sapiens, UniProt P78367 192-278)
NKX3-2 (Homo sapiens, UniProt P78367 192-278), sequence (P78367 192-278): as the sequence (P78367 192-278 P234S) above, with S43P counted along it

HOXB6 [7] = target: HOXB6 (Homo sapiens, UniProt P17509 132-218, K202E)
HOXB6 (Homo sapiens, UniProt P17509 132-218, K202E), sequence (P17509 132-218 K202E): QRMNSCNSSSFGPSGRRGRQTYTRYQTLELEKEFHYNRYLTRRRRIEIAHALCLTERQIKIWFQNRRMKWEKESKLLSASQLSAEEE

HOXB6 [8] = target: HOXB6 (Homo sapiens, UniProt P17509 132-218)
HOXB6 (Homo sapiens, UniProt P17509 132-218), sequence (P17509 132-218): as the sequence (P17509 132-218 K202E) above, with E71K counted along it

PAX4 [9] = target: T2, PAX4 (Homo sapiens, UniProt O43316 9-242, R200K)
T2 sequence: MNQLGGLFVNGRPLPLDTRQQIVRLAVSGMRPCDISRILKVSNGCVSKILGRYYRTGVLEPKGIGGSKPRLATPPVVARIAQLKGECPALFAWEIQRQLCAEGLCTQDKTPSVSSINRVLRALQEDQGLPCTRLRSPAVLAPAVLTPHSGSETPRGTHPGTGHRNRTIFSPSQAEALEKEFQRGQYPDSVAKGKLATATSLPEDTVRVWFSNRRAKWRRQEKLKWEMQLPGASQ

PAX4 [10] = target: T3, PAX4 (Homo sapiens, UniProt O43316 9-242)
T3 sequence: T2 sequence with K192R

PAX4 [11] = target: T4, PAX4 (Homo sapiens, UniProt O43316 9-242, R200Q)
T4 sequence: T2 sequence with K192Q

PAX4 [12] = target: T5, PAX4 (Homo sapiens, UniProt O43316 9-242, F177V)
T5 sequence: T2 sequence with F169V, K192R

PAX4 [13] = target: T6, PAX4 (Homo sapiens, UniProt O43316 9-242, F177Y)
T6 sequence: T2 sequence with F169Y, K192R

PAX4 [14] = target: T7, PAX4 (Homo sapiens, UniProt O43316 9-242, R227W)
T7 sequence: T2 sequence with K192R, R219W

HOXA7 [15] = target: HOXA7 (Homo sapiens, UniProt P31268 116-202)
HOXA7 (Homo sapiens, UniProt P31268 116-202), sequence (P31268 116-202): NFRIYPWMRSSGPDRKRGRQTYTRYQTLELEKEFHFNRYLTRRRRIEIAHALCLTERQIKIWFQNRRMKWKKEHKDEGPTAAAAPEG

HOXA7 [16] = target: HOXA7 (Homo sapiens, UniProt P31268 116-202, W177C)
HOXA7 (Homo sapiens, UniProt P31268 116-202, W177C), sequence (P31268 116-202 W177C): as the sequence (P31268 116-202) above, with W62C counted along it

PRRX1 [17] = target: PRRX1 (Homo sapiens, UniProt P54821 80-166, F113S)
PRRX1 (Homo sapiens, UniProt P54821 80-166, F113S), sequence (P54821 80-166 F113S): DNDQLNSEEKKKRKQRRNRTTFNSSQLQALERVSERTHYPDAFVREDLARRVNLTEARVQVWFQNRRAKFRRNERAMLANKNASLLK

ALX1 [18] = target: ALX1 (Homo sapiens, UniProt Q15699 118-204, L144V)
ALX1 (Homo sapiens, UniProt Q15699 118-204, L144V), sequence (Q15699 118-204 L144V): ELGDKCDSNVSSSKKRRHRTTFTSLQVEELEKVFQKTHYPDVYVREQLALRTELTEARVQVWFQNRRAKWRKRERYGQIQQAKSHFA

NKX2-6 [19] = target: T8, NKX2-6 (Homo sapiens, UniProt A6NCS4 118-204)
T8 sequence: T1 sequence with C33R

ALX1 [20] = target: ALX1 (Homo sapiens, UniProt Q15699 118-204, L144R)
ALX1 (Homo sapiens, UniProt Q15699 118-204, L144R), sequence (Q15699 118-204 L144R): as the sequence (Q15699 118-204 L144V) above, with V27R counted along it

PROP1 [21] = target: PROP1 (Homo sapiens, UniProt O75360 56-141)
PROP1 (Homo sapiens, UniProt O75360 56-141), sequence (O75360 56-141): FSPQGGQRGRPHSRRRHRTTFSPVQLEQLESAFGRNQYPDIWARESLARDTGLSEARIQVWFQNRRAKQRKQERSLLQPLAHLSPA

PROP1 [22] = target: PROP1 (Homo sapiens, UniProt O75360 56-141, R99H)
PROP1 (Homo sapiens, UniProt O75360 56-141, R99H), sequence (O75360 56-141 R99H): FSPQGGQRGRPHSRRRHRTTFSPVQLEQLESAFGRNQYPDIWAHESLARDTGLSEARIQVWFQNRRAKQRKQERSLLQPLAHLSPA

VAX1 [23] = target: VAX1 (Homo sapiens, UniProt Q5SQQ9 86-172)
VAX1 (Homo sapiens, UniProt Q5SQQ9 86-172), sequence (Q5SQQ9 86-172): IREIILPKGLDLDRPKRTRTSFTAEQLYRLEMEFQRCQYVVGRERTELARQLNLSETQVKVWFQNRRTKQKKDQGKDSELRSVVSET

NKX2-6 [24] = target: T9, NKX2-6 (Homo sapiens, UniProt A6NCS4 118-204, F151L)
T9 sequence: T1 sequence with C33R, F34L

PROP1 [25] = target: PROP1 (Homo sapiens, UniProt O75360 56-141, F88S)
PROP1 (Homo sapiens, UniProt O75360 56-141, F88S), sequence (O75360 56-141 F88S): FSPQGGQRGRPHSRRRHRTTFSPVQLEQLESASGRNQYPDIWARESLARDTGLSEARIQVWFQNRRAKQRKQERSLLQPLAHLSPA

VAX1 [26] = target: VAX1 (Homo sapiens, UniProt Q5SQQ9 86-172, T142I)
VAX1 (Homo sapiens, UniProt Q5SQQ9 86-172, T142I), sequence (Q5SQQ9 86-172 T142I): as the sequence (Q5SQQ9 86-172) above, with T57I counted along it

ALX1 [27] = target: ALX1 (Homo sapiens, UniProt Q15699 118-204)
ALX1 (Homo sapiens, UniProt Q15699 118-204), sequence (Q15699 118-204): as the sequence (Q15699 118-204 L144V) above, with V27L counted along it

PRRX1 [28] = target: PRRX1 (Homo sapiens, UniProt P54821 80-166)
PRRX1 (Homo sapiens, UniProt P54821 80-166), sequence (P54821 80-166): as the sequence (P54821 80-166 F113S) above, with S34F counted along it

VAX1 [29] = target: VAX1 (Homo sapiens, UniProt Q5SQQ9 86-172, K157R)
VAX1 (Homo sapiens, UniProt Q5SQQ9 86-172, K157R), sequence (Q5SQQ9 86-172 K157R): as the sequence (Q5SQQ9 86-172) above, with K72R counted along it

CRX (Homo sapiens, UniProt O43186 26-111), sequence (O43186 26-111): as the sequence (O43186 26-111 E42D) above, with D17E counted along it

Sequence: GACGCGCC
- binding signal (CRX [1]): 8.22 upbm affinity estimate (log intensity, higher = more binding, comparable within an allelic series)
- binding signal (NKX2-6 [2]): 9.4 upbm affinity estimate (log intensity, higher = more binding, comparable within an allelic series)
- binding signal (CRX [3]): 8.15 upbm affinity estimate (log intensity, higher = more binding, comparable within an allelic series)
- binding signal (NKX3-2 [4]): 10.5 upbm affinity estimate (log intensity, higher = more binding, comparable within an allelic series)
- binding signal (CRX [5]): 8.22 upbm affinity estimate (log intensity, higher = more binding, comparable within an allelic series)
- binding signal (NKX3-2 [6]): 10.5 upbm affinity estimate (log intensity, higher = more binding, comparable within an allelic series)

Sequence: CTAACTCC
- binding signal (CRX [1]): 9.81 upbm affinity estimate (log intensity, higher = more binding, comparable within an allelic series)
- binding signal (CRX [3]): 9.62 upbm affinity estimate (log intensity, higher = more binding, comparable within an allelic series)

Sequence: CAGGGCGG
- binding signal (CRX [1]): 8.46 upbm affinity estimate (log intensity, higher = more binding, comparable within an allelic series)
- binding signal (HOXB6 [7]): 8.95 upbm affinity estimate (log intensity, higher = more binding, comparable within an allelic series)
- binding signal (CRX [3]): 8.33 upbm affinity estimate (log intensity, higher = more binding, comparable within an allelic series)
- binding signal (CRX [5]): 8.31 upbm affinity estimate (log intensity, higher = more binding, comparable within an allelic series)
- binding signal (HOXB6 [8]): 8.83 upbm affinity estimate (log intensity, higher = more binding, comparable within an allelic series)

Sequence: CCACGCCA
- binding signal (CRX [1]): 8.11 upbm affinity estimate (log intensity, higher = more binding, comparable within an allelic series)
- binding signal (PAX4 [9]): 9.43 upbm affinity estimate (log intensity, higher = more binding, comparable within an allelic series)
- binding signal (PAX4 [10]): 9.33 upbm affinity estimate (log intensity, higher = more binding, comparable within an allelic series)
- binding signal (CRX [3]): 8.32 upbm affinity estimate (log intensity, higher = more binding, comparable within an allelic series)
- binding signal (PAX4 [11]): 9.45 upbm affinity estimate (log intensity, higher = more binding, comparable within an allelic series)
- binding signal (PAX4 [12]): 9.5 upbm affinity estimate (log intensity, higher = more binding, comparable within an allelic series)
- binding signal (PAX4 [13]): 9.5 upbm affinity estimate (log intensity, higher = more binding, comparable within an allelic series)
- binding signal (PAX4 [14]): 9.53 upbm affinity estimate (log intensity, higher = more binding, comparable within an allelic series)
- binding signal (CRX [5]): 8.24 upbm affinity estimate (log intensity, higher = more binding, comparable within an allelic series)

Sequence: AGCGTCCG
- binding signal (CRX [1]): 8.29 upbm affinity estimate (log intensity, higher = more binding, comparable within an allelic series)
- binding signal (HOXA7 [15]): 8.2 upbm affinity estimate (log intensity, higher = more binding, comparable within an allelic series)
- binding signal (CRX [3]): 8.33 upbm affinity estimate (log intensity, higher = more binding, comparable within an allelic series)
- binding signal (HOXA7 [16]): 8.37 upbm affinity estimate (log intensity, higher = more binding, comparable within an allelic series)
- binding signal (CRX [5]): 8.29 upbm affinity estimate (log intensity, higher = more binding, comparable within an allelic series)

Sequence: CACCACGC
- binding signal (CRX [1]): 8.26 upbm affinity estimate (log intensity, higher = more binding, comparable within an allelic series)
- binding signal (PRRX1 [17]): 9.44 upbm affinity estimate (log intensity, higher = more binding, comparable within an allelic series)
- binding signal (NKX2-6 [2]): 9.32 upbm affinity estimate (log intensity, higher = more binding, comparable within an allelic series)
- binding signal (CRX [3]): 8.36 upbm affinity estimate (log intensity, higher = more binding, comparable within an allelic series)
- binding signal (ALX1 [18]): 6.3 upbm affinity estimate (log intensity, higher = more binding, comparable within an allelic series)
- binding signal (NKX2-6 [19]): 9.32 upbm affinity estimate (log intensity, higher = more binding, comparable within an allelic series)
- binding signal (ALX1 [20]): 6.36 upbm affinity estimate (log intensity, higher = more binding, comparable within an allelic series)
- binding signal (PROP1 [21]): 6.81 upbm affinity estimate (log intensity, higher = more binding, comparable within an allelic series)
- binding signal (PROP1 [22]): 6.8 upbm affinity estimate (log intensity, higher = more binding, comparable within an allelic series)
- binding signal (VAX1 [23]): 7.04 upbm affinity estimate (log intensity, higher = more binding, comparable within an allelic series)
- binding signal (NKX2-6 [24]): 9.49 upbm affinity estimate (log intensity, higher = more binding, comparable within an allelic series)
- binding signal (PROP1 [25]): 6.67 upbm affinity estimate (log intensity, higher = more binding, comparable within an allelic series)
- binding signal (VAX1 [26]): 7.3 upbm affinity estimate (log intensity, higher = more binding, comparable within an allelic series)
- binding signal (CRX [5]): 8.34 upbm affinity estimate (log intensity, higher = more binding, comparable within an allelic series)
- binding signal (ALX1 [27]): 6.37 upbm affinity estimate (log intensity, higher = more binding, comparable within an allelic series)
- binding signal (PRRX1 [28]): 9.04 upbm affinity estimate (log intensity, higher = more binding, comparable within an allelic series)
- binding signal (VAX1 [29]): 7.04 upbm affinity estimate (log intensity, higher = more binding, comparable within an allelic series)

Sequence: GATTAACA
- binding signal (CRX [1]): 12.9 upbm affinity estimate (log intensity, higher = more binding, comparable within an allelic series)
- binding signal (CRX [3]): 12.5 upbm affinity estimate (log intensity, higher = more binding, comparable within an allelic series)

Sequence: AATGCTAA
- binding signal (CRX [1]): 10.4 upbm affinity estimate (log intensity, higher = more binding, comparable within an allelic series)
- binding signal (PAX4 [10]): 10.9 upbm affinity estimate (log intensity, higher = more binding, comparable within an allelic series)
- binding signal (CRX [3]): 10.3 upbm affinity estimate (log intensity, higher = more binding, comparable within an allelic series)
- binding signal (PAX4 [12]): 10.1 upbm affinity estimate (log intensity, higher = more binding, comparable within an allelic series)
- binding signal (PAX4 [13]): 10.2 upbm affinity estimate (log intensity, higher = more binding, comparable within an allelic series)
- binding signal (PAX4 [14]): 10.2 upbm affinity estimate (log intensity, higher = more binding, comparable within an allelic series)

Sequence: AGGCCTTA
- binding signal (CRX [1]): 10.1 upbm affinity estimate (log intensity, higher = more binding, comparable within an allelic series)
- binding signal (CRX [3]): 9.82 upbm affinity estimate (log intensity, higher = more binding, comparable within an allelic series)
